{
  "source": "PubChem BioAssay",
  "key": {"[1]": {"assay": "EMT-state selective cytotoxicity in co-culture – imaging, PC-3E GFP, TEM4-18 mCherry, primary screen (AID 1345086);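 for all read-outs here: cells exposed to compound for 72 h before imaging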;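 for red/green cell ratio (normalised): normalised mesenchymal count divided by normalised epithelial count so high means epithelial killing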", "settings": "PC-3E GFP / TEM4-18 mCherry co-culture, imaging cell counts, at 1 µM; for red/green cell ratio (normalised): actives lie on both sides"}, "[2]": {"system": "Aerobactin synthetase IucA (Klebsiella pneumoniae hvKP1)", "assay": "IucA enzyme inhibition, primary screen, biochemical, Spectrum library (AID 1346200; call rule not given here;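 note: 100% = wells without compound and 0% = wells lacking enzyme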)", "settings": "malachite green pyrophosphate, A620, at 8 µM, stronger effect = lower value"}, "[3]": {"target": "Mitogen-activated protein kinase 7 (Homo sapiens) (UniProt Q13164)", "sequence (Q13164 whole entry, looked up, the tested form may be a part)": "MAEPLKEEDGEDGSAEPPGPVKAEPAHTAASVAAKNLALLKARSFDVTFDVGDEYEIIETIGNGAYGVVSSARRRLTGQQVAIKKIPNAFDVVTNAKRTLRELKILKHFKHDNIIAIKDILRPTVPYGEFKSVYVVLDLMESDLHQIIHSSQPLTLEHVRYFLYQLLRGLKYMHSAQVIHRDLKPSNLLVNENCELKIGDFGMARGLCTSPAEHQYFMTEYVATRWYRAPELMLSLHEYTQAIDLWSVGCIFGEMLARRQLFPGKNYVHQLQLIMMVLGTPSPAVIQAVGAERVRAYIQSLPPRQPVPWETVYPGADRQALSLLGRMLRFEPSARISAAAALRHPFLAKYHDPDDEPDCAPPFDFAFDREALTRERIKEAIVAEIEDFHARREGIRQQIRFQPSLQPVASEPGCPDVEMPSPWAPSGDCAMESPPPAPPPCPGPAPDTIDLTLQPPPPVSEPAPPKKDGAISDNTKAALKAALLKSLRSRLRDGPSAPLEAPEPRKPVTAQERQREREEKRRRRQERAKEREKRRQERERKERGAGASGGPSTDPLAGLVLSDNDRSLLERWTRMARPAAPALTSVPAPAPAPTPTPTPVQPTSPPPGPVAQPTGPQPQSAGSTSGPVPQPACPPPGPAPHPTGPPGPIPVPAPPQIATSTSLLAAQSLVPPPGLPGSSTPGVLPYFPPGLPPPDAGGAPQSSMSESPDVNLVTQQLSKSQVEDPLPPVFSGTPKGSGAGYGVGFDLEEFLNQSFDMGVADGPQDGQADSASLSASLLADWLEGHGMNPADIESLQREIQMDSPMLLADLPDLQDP", "assay": "Gal4-ERK5 driven luciferase induction – cell-based, HTS, primary screen (AID 1508626;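 active = luciferase signal above three times the same-plate solvent-only control wells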;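 note: luciferase driven by Gal4-ERK5 fusion binding five Gal4 sites before minimal TATA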)", "settings": "HeLa Gal4-ERK5 transactivation, 18 h, at 5 µM, stronger effect = higher value"}, "[4]": {"assay": "blockers of polyQ-driven CASP3 activation – cell-based (AID 1583)", "settings": "polyglutamine-induced caspase-3 activation, cell assay; stronger effect = higher value;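 tested at 10 µM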"}, "[5]": {"assay": "yeast 75Q aggregation reduction – 75Q-TubU reporter (AID 1593)", "settings": "Yeast 75Q polyglutamine aggregation reporter"}, "[6]": {"assay": "restoration of touch response, mutant HTT neurons – whole organism, C. elegans mechanosensory neurons, N-terminal huntingtin (AID 1599)", "settings": "C. elegans polyQ-huntingtin mechanosensory neurons, stronger effect = higher value"}, "[7]": {"assay": "blockers of cytochrome c efflux from mitochondria – biochemical, purified mitochondria (AID 1603);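 note: mouse liver mitochondria challenged with calcium chloride; signal normalized to the plate average as 100%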", "settings": "stronger effect = lower value"}, "[8]": {"assay": "polyglutamine aggregate formation blockers (AID 1604)", "settings": "polyglutamine-induced protein aggregation inhibition assay; stronger effect = higher value; tested at 2.5 µM"}, "[9]": {"assay": "glutamate transport activators, MN-1 cells, MN-1 cell line (AID 1612);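 note: tested at 1 µM final; 0% = mean of DMSO vehicle wells on each plate; positive means more glutamate uptake than control and negative means less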", "settings": "MN-1 motor neuron cells, stronger effect = higher value"}, "[10]": {"assay": "75Q-TubH aggregate inhibition, S. cerevisiae, yeast (AID 1616)", "settings": "S. cerevisiae 75Q-TubH polyglutamine aggregation suppression; stronger effect = higher value"}, "[11]": {"assay": "P. berghei load reduction in hepatocytes – cell-based, HepG2, luciferase luminescence, HepG2 viability, primary screen (AID 624349; in the data active = parasite load remaining mostly below about 12%, no sharp cut-off; inactive = mostly above about 10%;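 note: 100% = mean of DMSO negative control wells on the same plate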)", "settings": "P. berghei liver stage in HepG2, luciferase luminescence, concentration not given here; parasite load remaining: stronger effect = lower value; viability: measured here: HepG2 viability without parasites"}, "[12]": {"assay": "viability loss with induced miR-34 in A549 – imaging, A549 dox-inducible miR-34, nuclei and caspase counts, primary screen (AID 1347080;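 active = compounds whose cell count with miR-34 switched on is under 0.7 times the count with it off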)", "settings": "A549 miR-34 inducible, Hoechst nuclei count, 48 h"}, "[13]": {"settings": "measured here: epithelial PC-3E GFP cell survival"}, "[14]": {"settings": "measured here: mesenchymal TEM4-18 mCherry cell survival"}, "[15]": {"settings": "measured here: relative caspase fold change +Dox/-Dox"}, "[16]": {"settings": "measured here: total cells with miR-34 induction, stronger effect = lower value"}, "[17]": {"settings": "measured here: total cells without miR-34 induction"}},
  "note": "For some of these results: Entries with a potency or affinity are not part of this list. Calls of active or inactive are those of the source.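 Rule for the calls, unless noted: active = compounds killing one labelled cell type while sparing the other, by normalised counts and ratio limits, not self-fluorescent; inactive = the rest.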",
  "data": [
    {"compound": "CC1(C)C2CC(=O)[C@]3(C)C(CC[C@@]4(C)[C@H](c5ccoc5)OC(=O)[C@H]5O[C@]543)[C@@]2(C)C(=O)C[C@H]1O", "note": "(stereo not given in full)", "values": [
      {"measurement": "red/green cell ratio (normalised)", "setting": "[1]", "value": "0.94 (inactive)"},
      {"measurement": "normalised cell number", "setting": "[1]; [13]", "value": 1.08},
      {"measurement": "normalised cell number", "setting": "[1]; [14]", "value": 1.01},
      {"measurement": "activity remaining", "setting": "[2]", "value": "109% (inactive)"},
      {"measurement": "luciferase signal", "setting": "[3]", "value": "36 AU (inactive)"}
    ]},
    {"compound": "O=C(NC(=O)c1c(F)cccc1F)Nc1ccc(Cl)cc1", "values": [
      {"measurement": "red/green cell ratio (normalised)", "setting": "[1]", "value": "1 (inactive)"},
      {"measurement": "normalised cell number", "setting": "[1]; [13]", "value": 0.99},
      {"measurement": "normalised cell number", "setting": "[1]; [14]", "value": 0.99},
      {"measurement": "activity remaining", "setting": "[2]", "value": "122% (inactive)"},
      {"measurement": "luciferase signal", "setting": "[3]", "value": "32 AU (inactive)"}
    ]},
    {"compound": "c1cncc(C2CCCCN2)c1", "note": "(stereo not given)", "values": [
      {"measurement": "red/green cell ratio (normalised)", "setting": "[1]; counts scaled to control wells, 1 = unselective", "value": "0.98 (inactive)"},
      {"measurement": "normalised cell number", "setting": "[1]; [13]", "value": 1.09},
      {"measurement": "normalised cell number", "setting": "[1]; [14]", "value": 1.07},
      {"measurement": "activity remaining", "setting": "[2]", "value": "102% (inactive)"},
      {"measurement": "luciferase signal", "setting": "[3]", "value": "20 AU (inactive)"}
    ]},
    {"compound": "CC[C@H]1CN2CCC1C[C@@H]2[C@@H](O)c1ccnc2ccc(OC)cc12", "note": "(stereo not given in full)", "values": [
      {"measurement": "inhibition", "setting": "[4]", "value": -3.48, "unit": "%"},
      {"measurement": "score", "setting": "[5]", "value": 1.22},
      {"measurement": "rescue above control", "setting": "[6]", "value": -8.65},
      {"measurement": "cytochrome c release ratio", "setting": "[7]", "value": 0.67},
      {"measurement": "inhibition of aggregation", "setting": "[8]", "value": 32.5, "unit": "%"},
      {"measurement": "glutamate uptake change", "setting": "[9]", "value": 1.44, "unit": "%"},
      {"measurement": "aggregation suppression score", "setting": "[10]", "value": 1.35},
      {"measurement": "parasite load remaining", "setting": "[11]", "value": "20% (inactive)"},
      {"measurement": "viability", "setting": "[11]", "value": 79.3, "unit": "%"},
      {"measurement": "red/green cell ratio (normalised)", "setting": "[1]", "value": "0.99 (inactive)"},
      {"measurement": "normalised cell number", "setting": "[1]; [13]", "value": 1.01},
      {"measurement": "normalised cell number", "setting": "[1]; [14]", "value": 1},
      {"measurement": "activity remaining", "setting": "[2]", "value": "117% (inactive)"}
    ]},
    {"compound": "CN1CC(CNC(=O)OCc2ccccc2)CC2c3cccc4c3c(cn4C)CC21", "note": "(stereo not given)", "values": [
      {"measurement": "inhibition", "setting": "[4]", "value": -46, "unit": "%"},
      {"measurement": "score", "setting": "[5]", "value": 1.1},
      {"measurement": "rescue above control", "setting": "[6]", "value": 11.5},
      {"measurement": "cytochrome c release ratio", "setting": "[7]", "value": 0.97},
      {"measurement": "inhibition of aggregation", "setting": "[8]", "value": 12.2, "unit": "%"},
      {"measurement": "glutamate uptake change", "setting": "[9]", "value": 5.85, "unit": "%"},
      {"measurement": "aggregation suppression score", "setting": "[10]", "value": 1.13},
      {"measurement": "red/green cell ratio (normalised)", "setting": "[1]", "value": "0.64 (inactive)"},
      {"measurement": "normalised cell number", "setting": "[1]; [13]", "value": 1.26},
      {"measurement": "normalised cell number", "setting": "[1]; [14]", "value": 0.81},
      {"measurement": "activity remaining", "setting": "[2]", "value": "113% (inactive)"}
    ]},
    {"compound": "NC1=NC(=O)N2CC12", "note": "(stereo not given)", "values": [
      {"measurement": "red/green cell ratio (normalised)", "setting": "[1]", "value": "0.74 (inactive)"},
      {"measurement": "normalised cell number", "setting": "[1]; [13]", "value": 1.2},
      {"measurement": "normalised cell number", "setting": "[1]; [14]", "value": 0.88},
      {"measurement": "fold change", "setting": "[12]; stronger effect = lower value", "value": "0.901 (inactive)"},
      {"measurement": "fold change", "setting": "[12]; [15]", "value": 0.97},
      {"measurement": "cell count", "setting": "[12]; [16]", "value": 8180},
      {"measurement": "cell count", "setting": "[12]; [17]", "value": 9090}
    ]},
    {"compound": "C[C@]12CC[C@H](O)CC1=CCC1C2CC[C@]2(C)C(=O)CC[C@@H]12", "note": "(stereo not given in full)", "values": [
      {"measurement": "red/green cell ratio (normalised)", "setting": "[1]", "value": "0.71 (inactive)"},
      {"measurement": "normalised cell number", "setting": "[1]; [13]", "value": 1.37},
      {"measurement": "normalised cell number", "setting": "[1]; [14]", "value": 0.97},
      {"measurement": "fold change", "setting": "[12]; stronger effect = lower value", "value": "0.933 (inactive)"},
      {"measurement": "fold change", "setting": "[12]; [15]", "value": 1.12},
      {"measurement": "cell count", "setting": "[12]; [16]", "value": 7350},
      {"measurement": "cell count", "setting": "[12]; [17]", "value": 7880}
    ]},
    {"compound": "CC(CC(C(N)=O)(c1ccccc1)c1ccccc1)N(C)C", "note": "(stereo not given)", "values": [
      {"measurement": "parasite load remaining", "setting": "[11]", "value": "59.7% (inactive)"},
      {"measurement": "viability", "setting": "[11]", "value": 166, "unit": "%"},
      {"measurement": "red/green cell ratio (normalised)", "setting": "[1]", "value": "0.86 (inactive)"},
      {"measurement": "normalised cell number", "setting": "[1]; [13]", "value": 1.14},
      {"measurement": "normalised cell number", "setting": "[1]; [14]", "value": 0.99},
      {"measurement": "fold change", "setting": "[12]; stronger effect = lower value", "value": "0.911 (inactive)"},
      {"measurement": "fold change", "setting": "[12]; [15]", "value": 5.38},
      {"measurement": "cell count", "setting": "[12]; [16]", "value": 11900},
      {"measurement": "cell count", "setting": "[12]; [17]", "value": 13000},
      {"measurement": "luciferase signal", "setting": "[3]", "value": "172 AU (inactive)"}
    ]},
    {"compound": "C[C@]12CCC3[C@@H](CC[C@@]45O[C@@H]4C(O)=C(C#N)C[C@]35C)C1CC[C@@H]2O", "note": "(stereo not given in full)", "values": [
      {"measurement": "red/green cell ratio (normalised)", "setting": "[1]", "value": "0.77 (inactive)"},
      {"measurement": "normalised cell number", "setting": "[1]; [13]", "value": 1.16},
      {"measurement": "normalised cell number", "setting": "[1]; [14]", "value": 0.89},
      {"measurement": "fold change", "setting": "[12]; stronger effect = lower value", "value": "1 (inactive)"},
      {"measurement": "fold change", "setting": "[12]; [15]", "value": 0.592},
      {"measurement": "cell count", "setting": "[12]; [16]", "value": 8890},
      {"measurement": "cell count", "setting": "[12]; [17]", "value": 8870}
    ]}
  ]
}
